Bioassay records: PubChem BioAssay, National Center for Advancing Translational Sciences (NCATS)
Compounds with a hit are over-represented: about 9.4% of the library has one in this group of screens.
ELG1 DNA repair – inhibitors of ELG1-dependent DNA repair in HEK293T cells | HEK293T ELG1-luciferase reporter, luminescence, 16 h; DNA damage induced by 5-fluorouridine | 330,000 compounds, 2.3% hits | AID 504467 | Potency, µM (series often up to 46.1 µM), without a hit: top-dose activity change, negative = inhibition, hits mostly inhibitors; also: % is scaled to controls: 0 for no effect and ±100 for the full control effect; nearly all actives have a fitted effect of over 55% in size
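Overnight (16 hr) co-exposure of 2,000 cells/well to 5-fluorouridine and compound at 37 °C preceded detection. Luciferase was quantified via ONE-Glo luminescence; loss of signal denotes inhibition.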
NPC1 prom act – activates the NPC1 promoter; 320,000 compounds, 2.4% hits; AID 485313; Potency, µM (series often up to 9.22 µM), without a hit: at the top dose activation, hits mostly activators; Huh7 NPC1 promoter luciferase reporter, 24 h; also: % of control where 0% means no effect; nearly all actives have a fitted effect of over 60% in size
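Luminescence from an NPC1 promoter-driven luciferase reporter in stably transfected Huh7 cells was measured after 24 h compound treatment at 37 °C, followed by 10 min ambient incubation with luciferase detection reagent.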
FLuc modulator – inhibits or activates purified firefly luciferase, miR-21 counter-screen | P08659 | purified FLuc, Km substrates, luminescence inhibition | Potency, µM (doses to about 57.5 µM), for inactives: at the top dose activity change, negative = inhibition, usual class: inhibitors | 360,000 compounds, 6.9% hits | AID 588342;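 also: plate controls were vehicle for no effect and reference inhibitor for full effect; nearly all actives have a fitted effect of over 55% in size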
Target sequence (P08659 whole entry, looked up): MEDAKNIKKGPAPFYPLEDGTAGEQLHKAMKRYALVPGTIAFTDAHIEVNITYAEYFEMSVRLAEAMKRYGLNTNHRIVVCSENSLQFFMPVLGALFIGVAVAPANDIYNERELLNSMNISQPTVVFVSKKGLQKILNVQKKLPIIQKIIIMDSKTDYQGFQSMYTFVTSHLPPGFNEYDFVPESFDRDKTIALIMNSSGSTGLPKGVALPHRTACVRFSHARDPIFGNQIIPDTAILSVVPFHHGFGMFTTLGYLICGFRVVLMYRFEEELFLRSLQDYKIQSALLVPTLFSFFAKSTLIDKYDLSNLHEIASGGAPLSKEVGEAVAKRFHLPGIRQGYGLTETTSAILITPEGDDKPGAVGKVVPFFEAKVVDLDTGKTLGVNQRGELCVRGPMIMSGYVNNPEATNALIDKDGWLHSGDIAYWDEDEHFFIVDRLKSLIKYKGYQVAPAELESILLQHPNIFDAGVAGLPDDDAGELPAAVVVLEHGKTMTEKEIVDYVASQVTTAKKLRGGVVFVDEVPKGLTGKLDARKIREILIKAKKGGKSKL
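Purified P. pyralis luciferase (10nM final) with 10uM D-luciferin and 10uM ATP (Km levels) in 50mM Tris acetate pH 7.5, 10mM Mg acetate, 0.01% Tween-20, 0.05% BSA; qHTS 6-point titration, ~60 µM downward; luminescence read.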
SMN2 splice up – enhancers of SMN2 splice variant expression; HEK293 SMN2-luciferase splicing reporter, luminescence, 30-36 h; Potency, µM (highest dose often 46.1 µM), inactives show at the highest dose activity change, positive = activation, actives largely listed as activators; 210,000 compounds, 2.8% hits; also: % of control where 0% means no effect; nearly all actives have a fitted effect of over 55% in size
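qHTS luciferase splicing reporter: luminescence rises when SMN2 exon 7 is included in transfected HEK293 cells. Compound exposure lasted 30-36 h at 37C, with 4.5 mM final sodium butyrate as control, followed by a ONE-Glo read.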
ELG1 genotox – induces genotoxicity in HEK293T cells with luciferase-tagged ELG1 | 330,000 compounds, 1.3% hits | HEK293T ELG1-luciferase reporter, luminescence, 16 h | Potency, µM (top dose mostly 46 µM), for inactives: at the highest dose activity change, positive = activation, usual class: activators; also: % of control where 0% means no effect; nearly all actives have a fitted effect of over 60% in size
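HEK293T cells expressing luciferase-tagged ELG1 were treated with compound or DMSO for 16 hr at 37°C. Luciferase activity was then read after 30 min with ONE-Glo at room temperature; rising signal flags genetic stress.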
Rab9 prom act – Rab9 promoter activation; 320,000 compounds, 2.8% hits; Potency, µM (highest dose often 9.22 µM), for inactives: at the top dose activation, negative = inhibition, hits mostly activators; Huh7 Rab9 promoter-luciferase reporter, luminescence, 24 h; also: % of control where 0% means no effect; nearly all actives have a fitted effect of over 60% in size
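Stable Rab9-luc Huh7, 1500 cells/well, 2 h settle; cmpd in DMSO, 24 h, 37 °C/5% CO2; luciferase reagent 10 min RT; luminescence.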
Numbers without * were called inactive; ? = inconclusive; nt = no result given; [ ] = another dose, or the depositor's remark. Calls follow the shape of the dose curve; as a rule, active = well fitted curve in the direction sought with a large enough effect; inconclusive = small, poorly fitted or top-dose-only effect, or another doubt; inactive = no such curve, though single readings can be large; an effect the other way counts as inactive or inconclusive. Potency is read from the fitted curve at half-maximal effect.

SMILES	ELG1 DNA repair	NPC1 prom act	FLuc modulator	SMN2 splice up	ELG1 genotox	Rab9 prom act
Cc1nc(-c2cccs2)sc1C(=O)O	5%	-4%	-18%	nt	0%	0%
COc1cccc(-c2nnc3sc(CN4CCCCC4)cn23)c1	nt	nt	-2%	nt	nt	nt
COc1ccc(OC)c(NC(=O)CN2CCC(NC(=O)c3ccccc3C)CC2)c1	?	-1%	0%	nt	-9%	0%
CC(C)C(=O)Nc1nnc(NC(=S)Nc2ccccc2)s1	?	?	21µM*	30%	?	4.5µM*
CCOc1ccc(CC(=O)Nc2c(C(=O)Nc3ccc(OC)cc3OC)oc3ccccc23)cc1	nt	nt	-3%	-18%	nt	nt
COC(=O)N/N=C/c1cc(C)n(-c2ccc(F)cc2)c1C	?	0%	24µM*	28%	?	21%
COc1c(O)cc2oc(-c3ccc(O)cc3)cc(=O)c2c1O	?	?	0.85µM*	nt	9.2µM*	?
C=CCNc1nc(N)c(C(=O)Nc2cc(C)on2)s1	?	?	17µM*	11µM*	16%	?
CC(C)Cn1c(N)c(C(=O)COC(=O)c2ccc(Cl)cc2)c(=O)n(C)c1=O	18µM*	-4%	-4%	-12%	-5%	-10%
Cc1cccc(-c2nc3cc(NC(=O)Cc4ccc(Cl)cc4)ccc3o2)c1	nt	nt	2%	-21%	nt	nt
O=[N+]([O-])c1nn(-c2ccc3c(c2)OCCO3)n(O)c1=Nc1ccccc1	?	-18%	12µM*	-109%	-4%	-38%
O=C(Nc1cccnc1)Nc1cc(Cl)cc(Cl)c1	-10%	-9%	?	nt	-5%	-6%
O=C(O)COc1ccc(-c2nccc(-c3ccccn3)n2)cc1	?	0%	3.4µM*	-18%	-3%	-2%
Cc1ccc(C)c(Cn2nnc(C(=O)NCc3ccccc3)c2N)c1	nt	nt	0%	6%	nt	nt
C=CCOC(=O)N[C@@H](CCc1ccccc1)C(C(C)=O)C(C)=O	nt	nt	nt	2%	nt	nt
CS[C@@H](CC(=O)O)C(=O)O	nt	nt	nt	-7%[9.22 µM]	nt	nt
Cc1cc(=O)n2nc(N3CCC(C(=O)Nc4ccc(Br)c(C)c4)CC3)sc2n1	nt	nt	-1%	13%	nt	nt
CC(=O)C1(C)CC2=C(CCCC2(C)C)CC1C (stereo not drawn)	nt	nt	nt	-2%	nt	nt
CCCCOC(=O)Nc1nnc(C(C)C)s1	?	2.8µM*	?	?	?	2.2µM*
O=S(=O)(c1ccccc1)N1CN(c2ccc(F)cc2F)c2nc3ccccc3nc21	?	nt	nt	nt	0%	nt
c1ccc2nc(-c3nc4ccccc4o3)ccc2c1	?	?	0.24µM*	nt	?	3.2µM*
CCCCCC(=O)Nc1ccc(-c2csc(N)n2)cc1	14%	4%	17µM*	nt	?	?
O=C(Nc1ccccc1)C(=O)c1cn(CC(=O)N2CCCCC2)c2ccccc12	?	6%	13µM*	8%	-1%	0%
O=C(COC(=O)c1ccco1)c1ccc2ccccc2c1	11%	-2%	2.4µM*	-15%	10%	9%
Cc1ccc(S(=O)(=O)Nc2cccc(-c3cn4cccc(C)c4n3)c2)c(C)c1	nt	nt	?	-17%	nt	nt
SMILES	ELG1 DNA repair	NPC1 prom act	FLuc modulator	SMN2 splice up	ELG1 genotox	Rab9 prom act
O=C(Cn1ccc2cc(S(=O)(=O)N3CCCCC3)ccc21)NCCc1ccccc1Cl	nt	nt	1%	nt	nt	nt
N/C(=N\OC(=O)/C=C/c1ccccc1Cl)c1cccnc1	?	?	7.6µM*	nt	21µM*	?
COc1ccc(S(=O)(=O)Nc2cccc(S(=O)(=O)N3CCCC3)c2)cc1OC	1%	4%	3%	nt	-2%	-9%
Cc1ccc(SCc2cn3cc(Cl)ccc3n2)cc1	?	?	13µM*	nt	21%	?
Cc1ccnc(NC(=O)c2c(O)c3ccccc3n(C)c2=O)c1	?	3.5µM*	3µM*	13µM*	?	4µM*
CC1CCc2c(sc(NC(=O)c3ccc(N4C(=O)CCC4=O)cc3)c2C(N)=O)C1 (stereo not drawn)	-10%	-4%	9.5µM*	nt	0%	2%
OCCN1CCN(c2nc(-c3ccccc3)nc3c2oc2ccccc23)CC1	?	-6%	-1%	-6%	-1%	3%
Cc1[nH]c2ccccc2c1/C=N/Nc1nc(Nc2ccc(F)cc2)nc(N2CCOCC2)n1	21µM*	1%	17µM*	-13%	-10%	-1%
Cc1ccc(NC(=O)c2ccc3nc[nH]c3c2)nc1	11%	3%	2%	nt	10%	1%
O=C(Nc1cccc(S(=O)(=O)NC2=NCCC2)c1)c1c(F)cccc1Cl	10%	1%	-1%	nt	0%	1%
O=C(c1ccco1)n1c(=S)nc2ccccn21	?	2.8µM*	3.8µM*	?	5µM*	1.4µM*
O=C(Nc1ccc2oc(-c3ccncc3)nc2c1)c1ccc2c(c1)OCCO2	?	3%	1.7µM*	nt	6%	2%
Nc1c(C(=O)N2CCCCC2)sc2nc3c(cc12)CCCC3	?	2.5µM*	6.7µM*	nt	6.5µM*	2.8µM*
c1ccc(COc2ccc(OCCOCCn3cncn3)cc2)cc1	?	1.4µM*	8.5µM*	8.9µM*	5.2µM*	1.3µM*
COc1ccc(CCNCc2c(C(=O)O)c(C)n(Cc3c(F)cccc3Cl)c2C)cc1OC	nt	nt	0%	-1%	nt	nt
O=C(CN1CCN(c2nc(-c3ccccc3)cs2)CC1)Nc1ccc2c(c1)OCO2	?	-4%	7%	-16%	1%	0%
COc1ccc(/C=N/NC(=O)c2cc3c(ccc4ccccc43)o2)c(OC)c1	?	1%	?	nt	-11%	0%
CC(C)c1ccc(NC(=O)c2snc3ccc(Cl)cc23)cc1	?	2.5µM*	7.6µM*	14µM*	?	2.2µM*
O=C(NCc1ccccc1Cl)C(=O)NCC(c1ccco1)S(=O)(=O)c1cccs1 (stereo not drawn)	nt	nt	3%	nt	nt	nt
O=C(CSc1ncccc1-c1nc2ccccc2[nH]1)Nc1ccc2c(c1)OCCO2	-14%	7%	27µM*	-6%[1.84 µM]	11%	20%
O=C(Nc1nnc(-c2ccncc2)o1)c1ccc2ccccc2c1	-5%	-3%	-12%	nt	-17%	-4%
